Sm TGR block: S. mansoni TGR enzyme inhibition; Potency, µM (top dose mostly 114 µM), for the others: top-dose activity change, negative = inhibition, actives largely listed as inhibitors; AID 485364; purified TGR, DTNB reduction, TNB absorbance 405 nm; Q962Y6; actives 3% (n = 360,000); note: nearly all actives have a fitted effect of over 60% in size
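TGR 20 nM + NADPH 100 uM (dispensed conc.), cpd preinc 15 min RT; start with NADPH (500 uM addition) then DTNB (15 mM addition). Kinetic TNB absorbance, 405 nm filter. Four-parameter Hill fit across titration.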
TbPYK inhibitor: T. brucei pyruvate kinase inhibition. Q57TT1. Potency, µM (top dose mostly 76.8 µM), without a hit: at the highest dose activity, negative = inhibition, actives largely listed as inhibitors. TbPYK enzyme, Kinase-Glo Plus ATP luminescence, 45 min. actives 0.12% (n = 410,000); note: nearly all actives have a fitted effect of over 50% in size
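ADP (130 uM final) triggers the TbPYK reaction after compound addition; incubation is 45 min at room temperature. Kinase-Glo Plus is then added and luminescence imaged. Normalized data are fitted to concentration-effect curves.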
RE007 growth inh: less growth of the S. pombe RE007 Vpr strain | S. pombe RE007 Vpr strain, BacTiter-Glo ATP luminescence, 24 h | Potency, µM (top dose mostly 92.2 µM), for the others: at the top dose activity change, negative = less growth, most hits filed as inhibitors | actives 0.21% (n = 360,000) | AID 651644; active = well fitted falling curve with a large enough effect; inconclusive = small, poorly fitted or top-dose-only effect; inactive = no such curve, though single readings can be large or run the other way; note: nearly all actives have a fitted effect of over 50% in size
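Fission yeast strain RE007, carrying one chromosomally integrated HIV-1 vpr copy, was seeded at OD 0.01 in PMG+AL medium with 23 nL pinned compound. After 24 h at 30 °C and 99% humidity, viability was read by BacTiter-Glo luminescence.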
LmPK inhibitor: blocks Leishmania mexicana pyruvate kinase activity. Q27686. actives 0.37% (n = 290,000). purified LmPK, Kinase-Glo ATP luminescence, 1 h. Potency, µM (titrated, usually from 57.5 µM), for inactives: at the highest dose activity change, negative = inhibition, usual class: inhibitors. AID 1721
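Purified LmPK (0.1 nM) converted ADP (0.1 mM) to ATP with PEP (0.5 mM) in imidazole buffer pH 7.2 with KCl and MgCl2, 1 h at room temperature. ATP was read by Kinase-Glo luminescence; data normalized to uninhibited and no-enzyme controls.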
Giardia FBPA inh-1: inhibitors of Giardia lamblia fructose-1,6-bisphosphate aldolase; Potency, µM (titrated, usually from 59.6 µM), for inactives: top-dose activity, negative = inhibition, hits mostly inhibitors; actives 0.71% (n = 290,000); purified Giardia FBPA; A8B2U2; note: nearly all actives have a fitted effect of over 55% in size
Target sequence (A8B2U2 whole entry, looked up): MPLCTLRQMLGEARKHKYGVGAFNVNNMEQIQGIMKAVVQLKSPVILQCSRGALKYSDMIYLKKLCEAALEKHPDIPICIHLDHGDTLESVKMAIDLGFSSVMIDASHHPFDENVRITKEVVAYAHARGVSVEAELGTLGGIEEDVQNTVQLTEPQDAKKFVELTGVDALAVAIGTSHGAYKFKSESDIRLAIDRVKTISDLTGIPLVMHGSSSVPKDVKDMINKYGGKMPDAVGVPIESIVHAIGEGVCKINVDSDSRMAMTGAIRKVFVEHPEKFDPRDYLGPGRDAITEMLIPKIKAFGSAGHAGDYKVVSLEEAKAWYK
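Giardia FBPA (40 nM reagent) was preincubated 10 min at RT with compound (up to 57.5 uM final), then substrate plus GAPDH/TPI/NAD/arsenate coupling system with diaphorase/resazurin was added; resorufin fluorescence (525/598 nm) was read after 20 min.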
Giardia growth: Giardia lamblia growth inhibition | Giardia lamblia trophozoite growth inhibition | Potency, µM (top dose mostly 57.5 µM), inactives show top-dose activity change, negative = inhibition, most hits filed as inhibitors | actives 5% (n = 1,500) | shares compounds with Giardia FBPA inh-1 | AID 2785;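 note: trophozoites exposed to compound for 48 h at 37 °C; nearly all actives have a fitted effect of over 70% in size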
Mammal cell tox: mammalian cytotoxicity of Giardia aldolase inhibitor hits; mammalian cell viability counter-screen, qHTS; actives 4% (n = 1,500); Potency, µM (doses to about 57.5 µM), for inactives: at the top dose viability change, negative = toxicity, actives largely listed as inhibitors; shares compounds with Giardia FBPA inh-1;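 note: Chinese hamster ovary cells used as mammalian cytotoxicity surrogate; viability measured as cellular ATP by luminescence; compound exposure lasted 48 h before reading; nearly all actives have a fitted effect of over 60% in size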
Giardia FBPA inh-2: confirmation of Giardia fructose-bisphosphate aldolase inhibitors. actives 5% (n = 1,500). purified Giardia aldolase enzyme activity, qHTS. Potency, µM (doses to about 57.5 µM), without a hit: top-dose activity change, negative = inhibition, most hits filed as inhibitors. shares compounds with Giardia FBPA inh-1; note: nearly all actives have a fitted effect of over 45% in size
Rabbit FBPA inh: blocks rabbit muscle aldolase in Giardia aldolase selectivity test; Potency, µM (titrated, usually from 57.5 µM), without a hit: at the highest dose activity, negative = inhibition, most hits filed as inhibitors; actives 4% (n = 1,500); Rabbit muscle FBPA enzyme inhibition, selectivity counter-screen; shares compounds with Giardia FBPA inh-1; note: nearly all actives have a fitted effect of over 60% in size
Target sequence (P00883 whole entry, looked up): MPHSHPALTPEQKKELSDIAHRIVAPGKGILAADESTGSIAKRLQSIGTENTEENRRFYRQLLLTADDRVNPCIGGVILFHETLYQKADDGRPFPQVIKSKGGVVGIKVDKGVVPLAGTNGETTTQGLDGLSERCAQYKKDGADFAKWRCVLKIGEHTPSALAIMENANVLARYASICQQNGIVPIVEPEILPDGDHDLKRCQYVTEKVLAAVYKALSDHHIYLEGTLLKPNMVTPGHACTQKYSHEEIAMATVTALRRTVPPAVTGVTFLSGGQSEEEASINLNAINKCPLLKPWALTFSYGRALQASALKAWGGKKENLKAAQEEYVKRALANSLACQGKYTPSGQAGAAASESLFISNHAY
GAPDH coupling: counter-screen for Giardia aldolase inhibitors: GAPDH coupling enzyme; shares compounds with Giardia FBPA inh-1; GAPDH coupling enzyme counterscreen, biochemical, qHTS; Potency, µM (highest dose often 57.5 µM), without a hit: at the top dose activity change, negative = inhibition, actives largely listed as inhibitors; actives 6% (n = 1,500); note: nearly all actives have a fitted effect of over 55% in size
Numbers without * were called inactive; ? = inconclusive; · = not tested or not shown; ! = a repeat was not active; [ ] = dose if it differs, or a comment. This is a sample that favours compounds with a hit; in the whole collection about 3.3% have one here. Unless noted, calls come from the whole dose curve; as a rule, active = well fitted curve in the direction sought with a large enough effect; inconclusive = small, poorly fitted or top-dose-only effect, or another doubt; inactive = no such curve, though single readings can be large; an effect the other way counts as inactive or inconclusive. % is set by controls: 0 for no effect and ±100 for the full control effect; potency is the fitted concentration of half-maximal effect.

SMILES	Sm TGR block	TbPYK inhibitor	RE007 growth inh	LmPK inhibitor	Giardia FBPA inh-1	Giardia growth	Mammal cell tox	Giardia FBPA inh-2	Rabbit FBPA inh	GAPDH coupling
CCc1nnc(N/N=C/c2c(C)[nH]c3ccccc23)n1N	·	-9%	-1%	-2%	18µM*	17%	0%	?	?	-24%
COc1ccc(CCCC(=O)N/N=C/c2ccccc2OC)cc1	10%	-6%	3%	8%	16µM*	-12%[10.4 µM]	-12%	?	40µM*	25µM*
COc1ccc(CNc2ncc(-c3cccc([N+](=O)[O-])c3)n2C)c(OC)c1OC	-10%	3%	-19%	0%	25µM*	?	-12%	-4%	-4%	4%
O=C(O)CN(CCN(CC(=O)O)CC(=O)O)CCN(CC(=O)O)CC(=O)O	·	-9%	·	·	7.9µM*!	?	21%	?	14%	1%
CC1=CC(=O)c2ccccc2C1=O	28µM*	1%	-25%[18.4 µM]	2%	?	-8%[38.3 µM]	-14%	?	?	?
CCN(CC)c1ccc2c(C)c(Cl)c(=O)oc2c1	11%	-3%	-2%	-12%	18µM*	-3%	-1%	-1%	9%	-2%
COc1ccc(OC)c(NC(=O)CN(C)CC(=O)Nc2ccccc2Br)c1	-4%	-12%	-2%	-1%	18µM*	-14%	8%	-4%	7%	6%
COc1cc2c(cc1OC)C(COc1ccc(F)cc1)N(C(=O)Cc1ccccc1)CC2 (configuration not stated)	-1%	3%	·	·	·	·	·	·	·	·
O=C1C2C3c4ccccc4C(c4ccccc43)[C@@H]2C(=O)N1c1nc(-c2ccccc2)cs1 (some centres not stated)	6%	-11%	-16%	4%	?	·	·	·	·	·
O=C(COc1ncnc2ccccc12)NCc1ccco1	-25%	4%	38%	-1%	5%	·	·	·	·	·
O=c1c2ccccc2n2c(=S)[nH]nc2n1-c1ccccc1	-13%	?	-2%	0%	7.1µM*	-8%	4%	6%	14%	15%
CC(C)(C)C(=O)N1CCN(c2nc3ccc(Br)cc3s2)CC1	-10%	4%	-17%	-8%	·	·	·	·	·	·
O=C(CCc1ccccc1)NN1C(=O)C2C3C=CC(O3)C2C1=O (configuration not stated)	·	-17%	10%	3%	-5%	·	·	·	·	·
COc1ccc(CN2CCN(CCCc3ccccc3)CC2)c(OC)c1	-2%	·	·	0%	16µM*	8%	-14%	-1%	5%	13%
Cc1ccc(-n2c(C)nnc2SCC(=O)N2CCc3ccccc3C2)cc1	-2%	5%	-26%	0%	6%	·	·	·	·	·
COc1ccc(C2=NNC(c3cc(Cl)cc4c3OCOC4)C2)c(O)c1 (configuration not stated)	·	·	·	0%	13%	·	·	·	·	·
Cc1nc([N+](=O)[O-])cn1CC(=O)c1ccc(F)cc1	5%	-14%	-24%	2%	1%	·	·	·	·	·
COc1ccc(NC(=O)C2CCCN(S(=O)(=O)c3cccnc3)C2)c(OC)c1 (configuration not stated)	5%	0%	8%	-1%	-1%	·	·	·	·	·
Cc1cccc(Cc2cnc(N3C(=N)SC(C)C3=O)s2)c1 (configuration not stated)	1%	1%	?	11%	13µM*	13µM*	8%	7%	1%	4%
CCCCCC(=O)N(CN1C(=O)CCC1=O)c1ccccc1	4%	-4%	-7%	3%	3%	·	·	·	·	·
CC(Oc1ccc(Br)cc1)C(=O)Nc1ccc(S(=O)(=O)N(C)C2CCN(C)CC2)cc1 (configuration not stated)	1%	-18%	1%	·	·	·	·	·	·	·
C[C@H](N)C(=O)N1CCC(C(=O)N[C@@H](Cc2ccccc2)C(=O)Nc2ccc(F)cc2)CC1	-2%	-10%	5%	-6%	16µM*	-26%	12%	-2%	-3%	3%
CC(C)n1c(=S)[nH]c2c1c(=O)[nH]c(=O)n2C	-3%	?	10%	-22%	16µM*	-7%[10.4 µM]	-6%	-3%	-18%	6%
O=C(NCCCNCCCNC(=O)c1ccc(/C=N/O)nc1)c1ccc(/C=N/O)nc1	-21%	6%	8%	-1%	4µM*	-18%[38.3 µM]	2%	-9%	-4%	-25%
CN(C)CCCCOc1ccccc1F	-6%	21%	3%	1%	20µM*	?	9%	4%	11%	-7%
SMILES	Sm TGR block	TbPYK inhibitor	RE007 growth inh	LmPK inhibitor	Giardia FBPA inh-1	Giardia growth	Mammal cell tox	Giardia FBPA inh-2	Rabbit FBPA inh	GAPDH coupling
COc1ccccc1CNC(=O)CCc1c(C)c2cc3c(C)c(C)oc3cc2oc1=O	5%	5%	·	·	·	·	·	·	·	·
COc1ccc2oc(C(=O)OCC(=O)c3ccc4c(c3)OCCO4)c(C)c2c1	3%[11.4 µM]	-7%	-1%	9%	-3%	·	·	·	·	·
CN1C(=O)C(=Cc2ccc(N3CCOCC3)o2)C(=O)N(C)C1=O	?	-1%	-1%	-7%	-8%	·	·	·	·	·
COc1ccc(C(=O)N/N=C/c2ccccn2)cc1OC	1%	-2%	-5%	-3%	16µM*	-14%	-4%	1%	0%	1%
O=C(CSc1n[nH]c(-c2cccnc2)n1)Nc1ccc(Br)cc1	-5%	14%	-3%	4%	14µM*	?	25%	13%	6%	24%
O=C1C(NS(=O)(=O)c2cccs2)=C(N2CCOCC2)C(=O)c2ccccc21	?	-12%	-4%	-15%	?	·	·	·	·	·
COc1ccc(S(=O)(=O)Nc2cccc(S(=O)(=O)NC3=NCCC3)c2)cc1[N+](=O)[O-]	5%	-20%	-18%	·	·	·	·	·	·	·
O=C(N/N=C/c1ccccn1)c1ccco1	9%	7%	-16%	1%	20µM*	-13%	-1%	-2%	-3%	-5%
CN(c1ccc([N+](=O)[O-])cc1C(=O)Nc1ccccc1)C1CCCCC1	6%	-21%	-10%	-2%	-4%	·	·	·	·	·
CN1C(=O)NC(=O)/C(=C/c2ccc([N+](=O)[O-])o2)C1=O	5µM*	?	-28%	-28%	18µM*	?	-2%	?	?	?
CCCS(=O)(=O)c1ncc(Cl)c(C(=O)Nc2c(C(=O)Nc3ccccc3)oc3ccccc23)n1	-5%	-8%	·	·	·	·	·	·	·	·
